Assay [1] in a line: P-glycoprotein substrates identified in KB-3-1 adenocarcinoma cell line, qHTS therapeutic library screen (AID 1346986). Note: nearly all actives have a fitted effect of over 60% in size. Put shortly:
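In 1536-well format, 500 cells/well received pinned compound titrations and were incubated 72 h, 5% CO2. Viability was read by CellTiter-Glo; cytotoxic if AC50 < 10 uM and efficacy >50%.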

Assay [2] can be described thus: P-glycoprotein substrates identified in KB-8-5-11 adenocarcinoma cell line, qHTS therapeutic library screen (AID 1346987). Note: nearly all actives have a fitted effect of over 65% in size. The essentials: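 Luminescence from CellTiter-Glo, read 5 min after addition, quantified survival of KB-8-5-11 (P-gp-overexpressing) cells exposed to compounds for 72 h. AC50 was derived from concentration-response curves.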

The source of these data is PubChem BioAssay (NCATS).

Inconclusive results are not listed. Entries that show only a call come without a potency. Activity calls are given as the source filed them. Calls come from the whole dose curve; as a rule, active = well fitted curve in the direction sought with a large enough effect; inconclusive = small, poorly fitted or top-dose-only effect, or another doubt; inactive = no such curve, though single readings can be large; an effect the other way counts as inactive or inconclusive.

In the case of `CC(=O)O[C@H](C[C@@H](C)[C@H]1C(=O)[C@H](O)[C@@]2(C)[C@@H]3CCC4C(C)(C)[C@@H](O[C@@H]5OC[C@H](O)[C@H](O)[C@H]5O)CC[C@@]45C[C@@]35CC[C@]12C)[C@@H]1OC1(C)C` (some centres not stated), the Potency entry in assay [1] and in assay [2] was “inactive” in each case.

On to `OC[C@H]1O[C@@H](Oc2cc(O)cc(/C=C/c3ccc(O)cc3)c2)[C@H](O)[C@@H](O)[C@@H]1O`, for which the Potency entry in assay [1] and in assay [2] was “inactive” in each case.

Turning to `CC(CCC1C(C(=O)O)=CC(=O)CC1(C)C)O[C@@H]1O[C@H](CO)[C@@H](O)[C@H](O)[C@H]1O` (some centres not stated), the Potency result in assay [1] and in assay [2] was “inactive” throughout.

As to `CC(=O)NC(C(=O)OC1CCC(C)(C)C2CC=C3C(=O)OCC3(O)C12C)C(C)C` (configuration not stated), the Potency result in assay [1] and in assay [2] was “inactive” each time.

Turning to `CCn1c2ccccc2c2cc(CNC)ccc21`, the Potency entry in assay [1] and in assay [2] was “inactive” each time.

On to `COc1ccc(/C=C/C(=O)O[C@H]2[C@@H]3C=CO[C@@H](O[C@@H]4O[C@H](CO)[C@@H](O)[C@H](O)[C@H]4O)[C@@H]3[C@@]3(CO)O[C@@H]23)cc1O`, for which the Potency entry in assay [1] and in assay [2] was “inactive” each time.

For `C=C1C(=O)OC2CC(C)=C(C(C)CCCO[C@@H]3O[C@H](CO)[C@@H](O)[C@H](O)[C@H]3O)C(O)C12` (some centres not stated), the Potency entry in assay [1] and in assay [2] was “inactive” in each case.

Turning to `CCCn1cnc2c(NCc3ccccc3)nc(N[C@H](CC)CO)nc21`, the Potency result in assay [1] and in assay [2] was “inactive” in each case.

For the compound `C/C(=C\CCC(C)(O)c1ccc(C)cc1)C(=O)O` (configuration not stated), the Potency result in assay [1] and in assay [2] was “inactive” in each case.

In the case of `CCC(C)/C=C(C)/C=C/C1=CC2=C(Cl)C(=O)C(C)(OC(C)=O)C(=O)C2=CN1CCCC(=O)O` (configuration not stated), the Potency result in assay [1] and in assay [2] was “inactive” throughout.

Consider `O=C(O)CCc1cccc(O[C@@H]2O[C@H](CO)[C@@H](O)[C@H](O)[C@H]2O)c1O`, for which the Potency entry in assay [1] and in assay [2] was “inactive” throughout.
